Assay results as given in PubChem BioAssay AID588466 (NMMLSC, 2011).
The campaign covered roughly 2,100 compounds. About 30 (1%) were called active.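 How the source made its calls: active means compounds whose mean binding response over two repeats is below 75% of the DMSO control; inactive means the rest.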 Only a sample is shown.

target: Desmoglein-3 (Homo sapiens) (UniProt P32926); test: blockers of pemphigus antibody–desmoglein-3 interaction – biochemical, cherry pick 1, bead-based, flow cytometry, confirmation (AID 588466); conditions: Protein G beads with DSG3, scFv-GFP binding, at 10 µM, hits give low values;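 further: 100% = 2% DMSO vehicle and 0% = excess soluble DSG3 blocking control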
Sequence (P32926 whole entry, looked up): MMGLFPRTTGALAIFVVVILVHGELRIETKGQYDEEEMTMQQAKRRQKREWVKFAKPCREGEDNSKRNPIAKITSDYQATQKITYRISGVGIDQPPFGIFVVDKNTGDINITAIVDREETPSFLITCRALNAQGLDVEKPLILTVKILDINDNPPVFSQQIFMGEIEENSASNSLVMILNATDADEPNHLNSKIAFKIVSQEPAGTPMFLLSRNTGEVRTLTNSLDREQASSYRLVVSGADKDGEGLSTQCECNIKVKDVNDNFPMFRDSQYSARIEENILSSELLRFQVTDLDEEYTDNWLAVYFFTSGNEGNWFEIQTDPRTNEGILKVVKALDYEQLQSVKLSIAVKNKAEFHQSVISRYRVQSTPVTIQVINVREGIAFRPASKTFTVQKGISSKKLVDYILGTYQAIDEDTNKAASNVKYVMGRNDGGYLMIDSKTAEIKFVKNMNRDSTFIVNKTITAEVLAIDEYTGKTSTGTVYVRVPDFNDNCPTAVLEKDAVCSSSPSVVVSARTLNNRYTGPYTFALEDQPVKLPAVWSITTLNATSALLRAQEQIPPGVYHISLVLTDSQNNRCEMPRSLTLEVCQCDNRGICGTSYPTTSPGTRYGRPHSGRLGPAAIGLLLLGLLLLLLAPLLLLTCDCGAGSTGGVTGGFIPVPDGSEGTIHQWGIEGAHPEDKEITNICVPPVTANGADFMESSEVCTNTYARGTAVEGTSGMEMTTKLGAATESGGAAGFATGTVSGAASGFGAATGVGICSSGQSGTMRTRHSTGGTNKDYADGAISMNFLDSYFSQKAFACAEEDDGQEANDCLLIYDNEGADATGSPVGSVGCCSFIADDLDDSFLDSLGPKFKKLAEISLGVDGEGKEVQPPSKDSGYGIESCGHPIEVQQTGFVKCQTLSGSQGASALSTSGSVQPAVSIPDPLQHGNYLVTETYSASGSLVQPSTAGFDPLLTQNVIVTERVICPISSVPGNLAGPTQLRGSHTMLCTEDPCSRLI

Row | Structure (SMILES) | binding response (% of DMSO)
1 | CCn1nc(C(=O)OCc2c(C)noc2C)c2ccccc2c1=O | 104% (inactive)
2 | CCN(CC(=O)Nc1ccc(S(=O)(=O)N2CCCCC2)cc1)Cc1ccccc1 | 98% (inactive)
3 | CCOC(=O)c1sc(NC(=O)C(CC)Sc2nccn2C)nc1C (centres undefined) | 105% (inactive)
4 | COc1ccc(CCN2C(=O)C(Oc3ccccc3C)C2c2ccc3c(c2)OCO3)cc1OC (centres undefined) | 101% (inactive)
5 | Cc1ccc(C)n1NC(=O)c1cccs1 | 91.4% (inactive)
6 | CC(C)Oc1ccc(C(=O)Nc2ccc(NC(=O)c3ccco3)c(Cl)c2)cc1 | 100% (inactive)
7 | Cc1ccc(NS(=O)(=O)c2ccc3c(c2)oc(=O)n3C)cc1F | 99.5% (inactive)
8 | Cc1ccc(NC(=O)COc2ccc3c(c2)OCO3)c(C)c1 | 103% (inactive)
9 | CC(=O)Nc1nnc(CCS(=O)(=O)c2ccc(C)c(C)c2)s1 | 104% (inactive)
10 | CCOc1cc(S(=O)(=O)Nc2ccc(Cl)cn2)ccc1F | 112% (inactive)
11 | COc1ccc(CNC(=O)c2cnc(C)cn2)cc1 | 101% (inactive)
12 | COc1cccc(C(=O)NCc2ccc3c(c2)cc(C)n3C)c1 | 109% (inactive)
13 | COc1ccc(OC)c(NC(=O)NCCc2cccc(Cl)c2)c1 | 100% (inactive)
14 | COc1ccc(C(=O)Nn2c(C)nc3ccccc3c2=O)cc1Br | 98% (inactive)
15 | CC(C)CNC(=O)c1ccccc1NC(=O)CN(c1ccccc1)S(=O)(=O)N(C)C | 102% (inactive)
16 | CCOC(=O)c1c(S(=O)(=O)NCC(C)c2ccccc2)c(C)n(C)c1C (centres undefined) | 97.9% (inactive)
17 | CCOC(=O)CSc1nc2sc(C)c(C)c2c(=O)n1N | 104% (inactive)
18 | O=C1CSC(c2ccncc2)N1Cc1ccco1 (centres undefined) | 106% (inactive)
19 | COc1ccc(CC(=O)Nc2cccc(C(=O)NN3C(=O)c4ccccc4C3=O)c2C)cc1 | 102% (inactive)
20 | Cc1ccc([C@H]2C[C@H](n3cc(C4CC4)nn3)[C@@H](O)CN2Cc2cccs2)cc1 | 119% (inactive)
21 | CC(=O)c1cc2c(cc1NC(=O)c1ccc(Cl)cc1)OCCO2 | 87.5% (inactive)
22 | CC1=CCC2C(=O)N(c3ccc(C)c(Br)c3)C(=O)C2C1 (centres undefined) | 109% (inactive)

Row | Structure (SMILES) | binding response (% of DMSO)
23 | COc1ccc(-n2c(SCC(=O)O)nc3sc4c(c3c2=O)CCCC4)cc1 | 103% (inactive)
24 | COc1ccc(Cl)c(NC(=O)NCCN2CCN(c3ccccc3)CC2)c1 | 67.9% (active)
25 | CCOC(=O)c1c(-c2ccccc2)c[nH]c1C | 97.4% (inactive)
26 | COc1ccc(OC)c(NS(=O)(=O)c2ccc(-c3coc(C)n3)cc2)c1 | 97.3% (inactive)
27 | COc1ccc(CNS(=O)(=O)c2cn(C)c(=O)n(C)c2=O)cc1 | 95% (inactive)
28 | O=C(CN1CCN(S(=O)(=O)c2ccccc2)CC1)Nc1cccc(C(F)(F)F)c1 | 110% (inactive)
29 | O=C(NCCCN1CCOCC1)c1cc2nc(-c3ccco3)cc(C(F)(F)F)n2n1 | 101% (inactive)
30 | CCOC(=O)N1CCC(NC(=O)c2cc3c(-c4ccc(Cl)cc4)nn(C)c3s2)CC1 | 95.6% (inactive)
31 | O=C(CSc1nnc(CNC(=O)c2ccc(F)cc2)o1)Nc1nccs1 | 99.5% (inactive)
32 | COc1ccc(Oc2nnc(-c3ccccc3)cc2C#N)cc1 | 94.9% (inactive)
33 | Cc1cc2ccccc2n1CCNC(=O)c1ccc(S(=O)(=O)N2CCCCC2)cc1 | 94.7% (inactive)
34 | CCOc1ccc(-n2nc3ccc(NC(=O)c4ccc5c(c4)OCCO5)cc3n2)cc1 | 85.4% (inactive)
35 | CCOc1ccc2c(c1)C(NC(C)=O)C(=O)N2CCN1CCOCC1 (centres undefined) | 97.4% (inactive)
36 | Cc1cc(C)n2c(SCC(=O)N3CCN(S(=O)(=O)c4ccc(Cl)cc4)CC3)nnc2n1 | 92.2% (inactive)
37 | Cc1ccc(Sc2ncccc2COC(=O)Nc2c(C)cccc2C)cc1 | 96.3% (inactive)
38 | Cc1cc(NC(=O)CSc2nccn2-c2ccc(Cl)cc2)no1 | 103% (inactive)
39 | O=S(=O)(NCCOc1ccccc1F)c1ccc(Cl)cc1F | 102% (inactive)
40 | CN(CCC1CCOCC1)C(=O)C1CCC(=O)N(CCc2ccccc2)C1 (centres undefined) | 101% (inactive)
41 | Cc1ccccc1NC(=O)Nc1nc2ccc(S(C)(=O)=O)cc2s1 | 89.9% (inactive)
42 | COc1ccc(NC(=O)c2cc(-c3ccc(C)o3)nc3ccccc23)cc1OC | 103% (inactive)
43 | Clc1ccc(-n2ncc3c(NCc4cccnc4)ncnc32)cc1Cl | 91.8% (inactive)
44 | S=C(NCCCN1CCOCC1)N1CCN(c2cccc(Cl)c2)CC1 | 100% (inactive)
